Shown are actives, neighbours in structure and some others; about 1.4% of the full set was active somewhere.
AmpC no deterg: inhibitors of E. coli AmpC beta-lactamase without detergent; AmpC nitrocefin hydrolysis, absorbance 480 nm, 0.0001% Triton; Potency, µM (titrated, usually from 57.1 µM), inactives show at the highest dose activity change, negative = inhibition, actives largely listed as inhibitors; 330,000 compounds, 0.52% hits; AID 485341;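 note: plate controls were no compound for no effect and no enzyme for full effect; nearly all actives have a fitted effect of over 20% in size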
Target sequence (P00811 whole entry, looked up): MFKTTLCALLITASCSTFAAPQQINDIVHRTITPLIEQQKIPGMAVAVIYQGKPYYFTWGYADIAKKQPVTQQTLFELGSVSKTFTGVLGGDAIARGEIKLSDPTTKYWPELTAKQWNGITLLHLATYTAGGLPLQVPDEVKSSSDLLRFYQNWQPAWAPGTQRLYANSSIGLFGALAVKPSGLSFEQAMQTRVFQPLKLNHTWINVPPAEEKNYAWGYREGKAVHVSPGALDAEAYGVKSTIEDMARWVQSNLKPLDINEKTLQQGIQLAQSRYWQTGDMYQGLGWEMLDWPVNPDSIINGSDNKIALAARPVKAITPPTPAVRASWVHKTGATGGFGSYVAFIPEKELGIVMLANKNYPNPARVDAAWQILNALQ
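20 mM phosphate pH 7.0 + 0.01% (detergent screen) or 0.0001% Triton X-100; 5.3 nM AmpC reagent; cpd preinc 15 min RT; nitrocefin (800 uM stock) to start; A480 q20 s × 4 min; Activity was normalised to no-enzyme and no-compound control wells.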
Tb PYK inh: blocks Trypanosoma brucei pyruvate kinase. Q57TT1. TbPYK enzyme, Kinase-Glo Plus ATP luminescence, 45 min. Potency, µM (series often up to 76.8 µM), for inactives: at the top dose activity, negative = inhibition, most hits filed as inhibitors. 410,000 compounds, 0.12% hits; note: nearly all actives have a fitted effect of over 50% in size
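TbPYK + substrate in 50 mM TEA pH 7.2, 100 mM KCl, 10 mM MgCl2, 0.05% BSA, 0.01% Tween-20; cpd pinned; ADP 130 uM final; 45 min RT; Kinase-Glo Plus 10 min; luminescence endpoint.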
Giardia FBPA inh-1: Giardia lamblia aldolase inhibition; A8B2U2; purified Giardia FBPA; Potency, µM (titrated, usually from 59.6 µM), for the others: at the top dose activity, negative = inhibition, hits mostly inhibitors; 290,000 compounds, 0.71% hits; note: nearly all actives have a fitted effect of over 55% in size
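40 nM FBPA preincubated 10 min at RT with compound (up to 57.5 uM final), then substrate plus GAPDH/TPI/NAD/arsenate coupling and diaphorase/resazurin added. Fluorescence read after 20 min at RT, 525/598 nm.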
RE007 growth inh: less growth of the S. pombe RE007 Vpr strain. Potency, µM (top dose mostly 92.2 µM), for inactives: at the highest dose activity change, negative = less growth, hits mostly inhibitors. S. pombe RE007 Vpr strain, BacTiter-Glo ATP luminescence, 24 h. 360,000 compounds, 0.21% hits; active = well fitted falling curve with a large enough effect; inconclusive = small, poorly fitted or top-dose-only effect; inactive = no such curve, though single readings can be large or run the other way; note: nearly all actives have a fitted effect of over 50% in size
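Fission yeast strain RE007, carrying one chromosomally integrated HIV-1 vpr copy, was seeded at OD 0.01 in PMG+AL medium with 23 nL pinned compound. After 24 h at 30 °C and 99% humidity, viability was read by BacTiter-Glo luminescence.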
LmPK inh: LmPK (Leishmania mexicana) enzyme inhibition; purified LmPK, Kinase-Glo ATP luminescence, 1 h; Potency, µM (top dose mostly 57.5 µM), inactives show top-dose activity change, negative = inhibition, actives largely listed as inhibitors; 290,000 compounds, 0.37% hits; AID 1721
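Kinase-Glo luminescence read after 1 h RT reaction of 0.1 nM LmPK with 0.5 mM PEP and 0.1 mM ADP. Activity scaled between uninhibited and enzyme-free controls.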
AmpC detergent: inhibitors of E. coli AmpC beta-lactamase with detergent | P00811 | AmpC hydrolysis of nitrocefin, absorbance 480 nm, 0.01% Triton | Potency, µM (doses to about 114 µM), for the others: at the highest dose activity change, negative = inhibition, most hits filed as inhibitors | 370,000 compounds, 0.041% hits | AID 485294;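 note: 0% = no-compound wells and -100% = no-enzyme wells; nearly all actives have a fitted effect of over 25% in size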
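AmpC (5.3 nM in the dispensed reagent) in 20 mM phosphate pH 7.0 with 0.01% (detergent screen) or 0.0001% Triton X-100 was preincubated with compounds for 15 min at room temperature. Nitrocefin was then added from an 800 uM solution, and hydrolysis was followed at 480 nm.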
Giardia growth: inhibitors of Giardia lamblia growth | shares compounds with Giardia FBPA inh-1 | Giardia lamblia trophozoite growth inhibition | Potency, µM (titrated, usually from 57.5 µM), for inactives: at the top dose activity change, negative = inhibition, actives largely listed as inhibitors | 1,500 compounds, 5% hits;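 note: trophozoites exposed to compound for 48 h at 37 °C; nearly all actives have a fitted effect of over 70% in size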
Mammalian tox: mammalian cytotoxicity of Giardia aldolase inhibitor hits; shares compounds with Giardia FBPA inh-1; mammalian cell viability counter-screen, qHTS; Potency, µM (highest dose often 57.5 µM), without a hit: at the top dose viability change, negative = toxicity, usual class: inhibitors; 1,500 compounds, 4% hits; AID 2786;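 note: Chinese hamster ovary cells used as mammalian cytotoxicity surrogate; viability measured as cellular ATP by luminescence; compound exposure lasted 48 h before reading; nearly all actives have a fitted effect of over 60% in size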
Giardia FBPA inh-2: confirmation of Giardia fructose-bisphosphate aldolase inhibitors. shares compounds with Giardia FBPA inh-1. 1,500 compounds, 5% hits. Potency, µM (doses to about 57.5 µM), for the others: top-dose activity change, negative = inhibition, most hits filed as inhibitors. purified Giardia aldolase enzyme activity, qHTS. AID 2787; note: nearly all actives have a fitted effect of over 45% in size
Rabbit aldolase: rabbit FBP aldolase inhibition by Giardia aldolase hits; shares compounds with Giardia FBPA inh-1; Rabbit muscle FBPA enzyme inhibition, selectivity counter-screen; Potency, µM (highest dose often 57.5 µM), for the others: top-dose activity, negative = inhibition, hits mostly inhibitors; 1,500 compounds, 4% hits; AID 2794; note: nearly all actives have a fitted effect of over 60% in size
Target sequence (P00883 whole entry, looked up): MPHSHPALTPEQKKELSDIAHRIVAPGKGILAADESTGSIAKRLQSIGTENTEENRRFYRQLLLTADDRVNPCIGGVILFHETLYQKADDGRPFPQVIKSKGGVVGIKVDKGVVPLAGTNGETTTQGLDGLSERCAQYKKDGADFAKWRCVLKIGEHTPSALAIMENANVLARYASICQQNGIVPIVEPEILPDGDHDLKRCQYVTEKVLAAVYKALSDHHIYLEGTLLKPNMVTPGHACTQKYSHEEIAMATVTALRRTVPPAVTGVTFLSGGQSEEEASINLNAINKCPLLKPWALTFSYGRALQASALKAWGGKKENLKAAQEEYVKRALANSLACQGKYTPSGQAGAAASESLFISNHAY
GAPDH coupling: GAPDH inhibition flagged for Giardia aldolase hits | shares compounds with Giardia FBPA inh-1 | GAPDH coupling enzyme counterscreen, biochemical, qHTS | Potency, µM (highest dose often 57.5 µM), for inactives: at the top dose activity change, negative = inhibition, most hits filed as inhibitors | 1,500 compounds, 6% hits; note: nearly all actives have a fitted effect of over 55% in size
* = called active by the depositor; ? = inconclusive; / = not tested or not shown; [ ] = another dose, or the depositor's remark. Unless noted, calls come from the whole dose curve; as a rule, active = well fitted curve in the direction sought with a large enough effect; inconclusive = small, poorly fitted or top-dose-only effect, or another doubt; inactive = no such curve, though single readings can be large; an effect the other way counts as inactive or inconclusive. Unless noted, % is set by controls: 0 for no effect and ±100 for the full control effect; potency is the fitted concentration of half-maximal effect.

SMILES | AmpC no deterg | Tb PYK inh | Giardia FBPA inh-1 | RE007 growth inh | LmPK inh | AmpC detergent | Giardia growth | Mammalian tox | Giardia FBPA inh-2 | Rabbit aldolase | GAPDH coupling
COc1ccc(CN(C)S(=O)(=O)c2nnc(NC(=O)c3ccc(C)cc3)s2)cc1OC | 1% | 2% | 25µM* | 21% | -1% | -12% | -14% | -5% | ? | ? | 20µM*
CCOc1ccc(-c2nc3c(C#N)c[nH]n3c2NC2CCCC2)cc1 | / | -4% | / | / | / | 22% | / | / | / | / | /
CN(C)c1ncnc2c1NC1=C(S2)C(=NCCCC(=O)O)CC(C)(C)C1 | 3% | -25% | ? | -27% | -2% | -14% | -3%[38.3 µM] | -19% | -17% | -12% | -23%
O=C(Cn1ncc2ccc(Cl)cc21)NCc1ccc(F)cc1 | / | 2% | / | / | / | 26% | / | / | / | / | /
O=C(C1CCCN(Cc2ccccc2[N+](=O)[O-])C1)N1CCCC1 (stereo not drawn) | -3% | 6% | 28µM* | -16% | -4% | -3% | ? | 3% | 5% | 4% | -1%
Cc1cccc(C(=O)Nc2nnc(C3=COCCO3)o2)c1 | -12% | 1% | 18µM* | 1% | -3% | 7% | ? | -1% | -4% | -5% | 0%
CCC(=O)OC1CCC2C3CCc4cc(O)ccc4C3CCC12C (stereo not drawn) | / | 0% | / | / | / | / | / | / | / | / | /
COc1cc(OC)c(NC2=CC(=O)C(=O)c3ccccc32)cc1Cl | -18% | -2% | ? | -14% | -1% | 1% | 22µM* | 21µM* | 12µM* | 13µM* | 15µM*
O=c1cc(-c2ccccc2O)oc2cc(O)ccc12 | / | / | -1% | / | / | / | / | / | / | / | /
COc1cc(OC)c(C2CC(=O)N3CN(C)CSC3=C2C#N)cc1OC (stereo not drawn) | -18% | ? | 0.56µM* | -8% | ? | ? | 6%[38.3 µM] | -11% | ? | -27% | ?
NC(=S)c1cn(C2OC(CO)C(O)C2O)c2ncnc(N)c12 (stereo not drawn) | -27% | -28% | 14µM* | 5% | -4% | -11% | -2% | ? | 12% | 16% | -3%
CCc1ccc(CN(C(=O)Nc2cccc(Cl)c2)c2ccccn2)cc1 | / | 1% | / | / | / | 3% | / | / | / | / | /
COc1cc(C(=O)NCCCc2nc3ccccc3n2CC(C)C)cc(OC)c1OC | / | -2% | / | / | / | -1% | / | / | / | / | /
Cc1ccc(Cl)cc1NC(=O)c1ccc(NC(=O)N2CCSc3ncccc32)cc1 | / | 0%[15.4 µM] | / | / | / | -3% | / | / | / | / | /
CN(C)c1ccc(C(=O)Nc2nnc(C3=COCCO3)o2)cc1 | -19% | 5% | 18µM* | -15% | 1%[11.5 µM] | 4% | ? | 9% | -10% | -1% | 0%
CCCc1cc(=O)n2[nH]c(NC(=O)c3ccco3)nc2n1 | -14% | -7% | 16µM* | 17% | -1% | 0% | ? | 13% | -8% | -4% | -5%
CCOC(=O)c1c(N2CCN(c3ccccc3)CC2)cc(C)nc1C | 42% | 7% | 14µM* | 2% | -7% | ? | ? | 5% | 1% | 8% | -9%
O=C(NC(=S)Nn1cnnc1)c1ccccc1Br | -26% | -9% | 11µM* | 7% | 1% | -9% | ? | -3% | 3% | 5% | 16%
Cc1cccc(C(=O)OCCN2CCOCC2)c1 | 5% | 2% | 14µM* | -4% | -2% | -16% | ? | 2% | 3% | 9% | 9%
Nn1c(SCC(=O)Nc2cccc(C(F)(F)F)c2)nncc1=O | -18% | -9% | 25µM* | 7% | -10% | -3% | -9%[10.4 µM] | -8% | -4% | -7% | 0%
CCc1oc(C(=O)OC)cc1CSC(=N)N | -21% | -3% | 18µM* | -12% | 5% | 11% | -17%[10.4 µM] | -9% | -1% | 6% | 10%
CCN(C(=O)c1cc(S(=O)(=O)N2CCOCC2)cn1C)c1cccc(C)c1 | -5% | -1% | 13µM* | 4% | -10% | -16% | 28% | -5% | 10% | 0% | 2%
CCCCNc1nc2c(S(=O)(=O)c3ccc(Br)cc3)nnn2c2ccsc12 | / | -7% | / | / | / | 1% | / | / | / | / | /
O=C(Nc1ccc2oc(-c3cc(Br)ccc3Cl)nc2c1)c1cc2ccccc2o1 | / | -6% | / | / | / | 0% | / | / | / | / | /
Cc1cc(C)nc(/N=c2/ssnc2Cl)c1 | -20% | -25% | ? | -3% | 4% | ? | / | / | / | / | /
SMILES | AmpC no deterg | Tb PYK inh | Giardia FBPA inh-1 | RE007 growth inh | LmPK inh | AmpC detergent | Giardia growth | Mammalian tox | Giardia FBPA inh-2 | Rabbit aldolase | GAPDH coupling
Cc1cc(=O)c2c(O)c(O)ccc2o1 | -17% | -9% | 10µM* | -13% | -2% | -1% | 63% | 11% | ? | ? | ?
O/N=C1/CCc2nonc2/C1=N/O | -18% | 0% | 16µM* | ? | 0% | 9% | 8.9µM* | 8% | -8% | 5% | -19%
Cc1ccc(-c2nc3ccc(NS(=O)(=O)c4ccccc4)cc3[nH]2)o1 | -46% | -24% | -20% | 1% | 1% | -1% | / | / | / | / | /
Cc1cccc(OCCOCCN2CCNCC2)c1C | 32% | -15% | -4% | 1% | 4% | ? | / | / | / | / | /
CN(CCOc1ccccc1)CC(=O)Nc1ccc(Cl)cc1[N+](=O)[O-] | 4% | 23% | 22µM* | 1% | 1% | -8% | ? | 3% | 2% | -2% | 13%
Cc1ccccc1C(=O)Nc1ccc(C(=O)N2CCCC(O)c3cc(Cl)ccc32)c(C)c1 (stereo not drawn) | / | -3% | / | / | / | / | / | / | / | / | /
Cn1c(=O)c2[nH]c(N/N=C(/C#N)C(N)=O)nc2n(C)c1=O | -7% | -2% | 20µM* | -6% | -7% | 8% | 34% | -5% | 5% | 2% | -2%
